Screens from PubChem BioAssay.
An excerpt weighted towards active compounds, which were near 2.8% of everything screened.
HEK293 viab = GF-AFC viability counterscreen for inhibitors of alpha-synuclein gene (SNCA) expression; actives 0.12% (n = 150,000); HEK-293-SNCA-luc viability, GF-AFC fluorescence, 24 h; Potency, µM (titrated, usually from 57.1 µM), actives largely listed as cytotoxic; AID 1671193, 2021; note: nearly all actives have a fitted effect of over 30% in size
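Cytotoxicity counterscreen: after 24 h compound treatment of genome-edited SNCA-luciferase HEK-293 cells, live-cell protease substrate GF-AFC read by fluorescence after 30 min; activity scaled between DMSO (0%) and medium-only (-100%), curves Hill-fitted.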
KDM5B inhibitor = Primary screen for KDM5B Histone Demethylases FDH-coupled qHTS; Lysine-specific demethylase 5B (Homo sapiens), Q9UGL1; KDM5B demethylase, FDH-coupled NADH fluorescence (FDH is formaldehyde dehydrogenase); Potency, µM (top dose mostly 57.7 µM), most hits filed as inhibitors; actives 2.6% (n = 220,000); note: nearly all actives have a fitted effect of over 70% in size
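KDM5BΔAP (200 nM final) in 50 mM HEPES pH 7.5, 0.01% Tween-20 was preincubated 10 min at RT with compound over a concentration range. Substrate mix (H3K4me3 12.5 µM, α-KG 25 µM, Fe²⁺, ascorbate, NAD⁺, FDH) was added, and NADH fluorescence change over 30 min gave dose-response curves.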
SNCA expr inh = Primary qHTS assay for inhibitors of alpha-synuclein gene (SNCA) expression; HEK-293 SNCA-luciferase knock-in, luminescence, 24 h; Potency, µM (titrated, usually from 57.2 µM), actives largely listed as inhibitors; actives 0.17% (n = 140,000); AID 1671194, 2021; note: nearly all actives have a fitted effect of over 45% in size
IP6K1 inh = Primary qHTS assay for small molecule inhibitors of Inositol hexaphosphate kinase 1 (IP6K1); IP6K1 kinase, ADP-Glo luminescence, 2 h; stronger effect = lower value; activity change, % (series mostly up to about 58 µM); actives 0.81% (n = 140,000); Inositol hexakisphosphate kinase 1 (Homo sapiens), Q92551; in the data active = activity change below about -25%
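ADP-Glo luminescence measures ADP made by human IP6K1 during a 2 h RT reaction with ATP/IP6 (mix at 1.3 mM/130 uM); top library doses 57.5 and 19.1 uM final.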
Of the large screens only hits and unclear results are named; the others gave an inactive call; ! = a repeat was not active. Unless noted, calls come from the whole dose curve; as a rule, active = well fitted curve in the direction sought with a large enough effect; inconclusive = small, poorly fitted or top-dose-only effect, or another doubt; inactive = no such curve, though single readings can be large; an effect the other way counts as inactive or inconclusive.

CNC(=O)N1CCC(C2CCN(C(=O)c3ccc(Br)cc3)C2)CC1 (stereo unspecified)	HEK293 viab inconclusive
O=C(Nc1cccc(C(F)(F)F)c1)c1nc2c(o1)CCN(Cc1cnc[nH]1)CC2	none
COc1ccccc1-c1cnc(NCc2ccccc2)c2c1CCO2	KDM5B inhibitor 35.5µM
CCCn1cc(-c2ccnc(NC3CCN(Cc4ccccn4)CC3)n2)c(C)n1	KDM5B inhibitor 28.2µM, SNCA expr inh inconclusive
CC(NC(=O)CSc1ncc(-c2ccccc2)o1)C1CC1 (stereo unspecified)	none (no result: HEK293 viab, SNCA expr inh, IP6K1 inh)
O=C(CCCc1ccccc1)NCc1nnc2cc(-c3nc(C4CC4)no3)ccn12	KDM5B inhibitor 28.2µM
COc1ccc(-c2cn(C)c(=O)n3cc(CN4CCNC(=O)C4)nc23)cc1	KDM5B inhibitor 28µM
CC(=O)N1CCC2(CC1)CN(Cc1ccncc1)Cc1ccccc1O2	KDM5B inhibitor 56µM, SNCA expr inh inconclusive
NCc1ccc(-c2cccnc2)cc1	none
NC(=O)c1cc[nH]c1C1CCCN(C(=O)COc2ccc(F)cc2)C1 (stereo unspecified)	none
COc1ccc(C(=O)N2CCCC3(C2)Nc2cccnc2NC3=NC2CCCC2)cn1 (stereo unspecified)	KDM5B inhibitor inconclusive
Cc1ccc2c(CNCCc3ccc(Cl)cc3)c(C(=O)O)n(Cc3ccc(F)cc3)c2c1	none
COc1cccc(CNC(=O)C2c3ccccc3CC(=O)N2C(C)C)c1 (stereo unspecified)	none
Cc1ccsc1C(=O)Oc1ccc(-c2ccc(C#N)cc2)cc1	none (no result: HEK293 viab, SNCA expr inh, IP6K1 inh)
O=C(Cc1csc(-c2ccccc2)n1)N[C@H](c1ccccn1)C1CC(O)C1 (stereo partly specified)	KDM5B inhibitor 25µM
CC(OC(=O)c1ccccc1NS(=O)(=O)c1ccc(F)cc1)C(=O)N1CCCc2ccccc21 (stereo unspecified)	none (no result: HEK293 viab, SNCA expr inh, IP6K1 inh)
COCCN1C(=O)CO[C@H]2CN(c3ncccn3)C[C@H]21	KDM5B inhibitor 35.5µM
COc1ccc(CN2CCNc3cnc(Nc4ccccc4)cc3C2)cn1	KDM5B inhibitor 35µM
CN1CCN(C(=O)c2ccc(-c3ccc(N4CCCCC4)nc3)cc2)CC1	KDM5B inhibitor inconclusive
O=C1CC(c2noc(-c3nccc4ccccc34)n2)CN1C1CCCCC1 (stereo unspecified)	KDM5B inhibitor 22µM
O=C(NCc1cccs1)c1ccc2c(c1)n(Cc1cccc(F)c1)c(=O)c1ccnn12	KDM5B inhibitor 28.2µM
COc1ccc(Cl)cc1C(=O)NCc1nnc2ccc(-c3ccccc3)nn12	KDM5B inhibitor 25µM
O=C(Cc1cccc(F)c1)NCc1nnc2cc(-c3nc(C4CC4)no3)ccn12	KDM5B inhibitor 28µM
COCCNC(=O)C1(C)CCc2cnc(NCc3ccccc3)nc21 (stereo unspecified)	KDM5B inhibitor 35.5µM, SNCA expr inh inconclusive
CN1CCCCCC1C(=O)N1CCN(c2ccc(C#N)cn2)CC1 (stereo unspecified)	KDM5B inhibitor 28.2µM
Cn1ccc(C(=O)N[C@@H]2COCC[C@@H]2OCc2cscn2)cc1=O	KDM5B inhibitor 28.2µM
CN1CC[C@H]2COC(=O)N2c2cc(F)ccc2C1	none
O=C(c1ccccc1F)N1CCn2c(nnc2C2CCNCC2)C1	KDM5B inhibitor inconclusive
O=C(CSc1ccc2c(c1)OCCCO2)N1CCC(Cc2ccccc2)CC1	none (no result: HEK293 viab, SNCA expr inh, IP6K1 inh)
CC[C@@H](Nc1ncnc2c1CN(C1CCNCC1)C(=O)CN2C)c1ccccc1	KDM5B inhibitor inconclusive
CC(C)CC(NC(=O)NC(C)c1ccccc1)C(=O)O (stereo unspecified)	none (no result: HEK293 viab, SNCA expr inh, IP6K1 inh)
CN1c2cccnc2CN(C2CCC(CO)CC2)CC[C@H]1CO (stereo partly specified)	none
COc1ccc(-c2ccc3nc(-c4ccc(F)c(F)c4)oc3c2)c(OC)c1OC	none
COc1cc(-c2onc(C)c2C(=O)NCc2cccc(F)c2F)cc(OC)c1OC	KDM5B inhibitor 32µM
COCCNc1ncc(-c2cccc(NC(C)=O)c2)c2c1OCC2	KDM5B inhibitor 39.8µM
CC(C)(C)c1cnc(CSc2cnc(NC(=O)C3CCNCC3)s2)o1	HEK293 viab inconclusive, SNCA expr inh 1.52µM (no result: KDM5B inhibitor, IP6K1 inh)
COc1cccn(CC(=O)N(Cc2ccc(F)cc2)C2CCCCC2)c1=O	none
C=CCNC(=O)c1cccc2c(C)nnn12	KDM5B inhibitor 31.6µM
CN1CCC(Cn2ccc3c(N4CCOCC4)nc(-c4cccc5[nH]ccc45)cc32)CC1	HEK293 viab inconclusive, KDM5B inhibitor 7.9µM
Cc1ccsc1C(=O)N1CCc2c(nc3cc[nH]n3c2=O)C1	KDM5B inhibitor 32µM
C=CC(=O)Nc1cccc(Oc2nc(Nc3ccc(N4CCN(C)CC4)cc3)ncc2Cl)c1	HEK293 viab 3µM! (no result: KDM5B inhibitor)
Cc1ccc(C2c3c(oc4ccccc4c3=O)C(=O)N2c2nnc(C)s2)cc1 (stereo unspecified)	none
COc1ccc(Cc2nc3nccc(-c4cccs4)n3n2)cc1	none
COc1ccc(Cn2c(=O)c3ccnn3c3ccc(C(=O)NCc4cccnc4)cc32)cc1	KDM5B inhibitor inconclusive
O=C1c2cc(N3CCOCC3)nc(-c3cccc(CO)c3)c2CN1Cc1ccccc1	KDM5B inhibitor 35µM
COCCNC(=O)c1ccc2c(c1)N(C)C(CC(=O)NC1CCOCC1)CO2 (stereo unspecified)	KDM5B inhibitor 32µM
CC(C)(Oc1nn(Cc2cccc(Cl)c2)c2ccccc12)C(=O)NCCCN1CCCC1=O	HEK293 viab inconclusive
CCOc1ccc(NC(=O)c2ccc3ccccc3n2)cc1	none (no result: HEK293 viab, SNCA expr inh, IP6K1 inh)
COc1ccc(CC(=O)N2CCCN(c3cc(-c4ccccc4)[nH]n3)CC2)cc1OC	KDM5B inhibitor inconclusive
O=C(NCc1ccccc1)C(=O)Nc1ccc2cc[nH]c2c1	none (no result: HEK293 viab, SNCA expr inh, IP6K1 inh)
CC(C)CNC(=O)c1ccc(-c2nnc3ccc(NC(=O)C4CC4)cn23)cc1	KDM5B inhibitor 14.1µM, SNCA expr inh inconclusive
O=C(Nc1cccc(-c2ccc(N3CCOCC3)nn2)c1)Nc1cc(F)ccc1F	HEK293 viab inconclusive, KDM5B inhibitor inconclusive, SNCA expr inh inconclusive
CC(C)c1noc(-c2cccn3c(CNC(=O)c4cccc(F)c4)nnc23)n1	KDM5B inhibitor 25µM
C(#Cc1nc2ncccc2nc1OCCN1CCCC1)c1ccccc1	HEK293 viab 15µM (no result: KDM5B inhibitor, SNCA expr inh)
COc1cccc(NC(=O)c2cnc3c(c2)N(C(=O)Cc2ccc(C(C)C)cc2)CCC3)c1	HEK293 viab inconclusive, KDM5B inhibitor inconclusive, SNCA expr inh inconclusive
